The source of these data is PubChem BioAssay (NCI).

The panel holds about 79,000 compounds, 15% with a hit somewhere; the sample as a whole holds those more often. Values without a mark were called inactive. Active and inactive are the calls of the source. Cut-off read from the data, not from the text of the source: active = growth inhibition above about 70%; inactive = the rest. Where a SMILES comes first, the peptide text is derived from it. Bridges are numbered along the chain shown (N, C = ends). Roman numbers before positions name the chains, in order. The star is where a group is joined. Cbz = O=C(OCc1ccccc1)*

Test [1] can be described thus: NCI Yeast Anticancer Drug Screen. Data for the rad50 strain (AID 155).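 Note: 0% = growth of vehicle-only cultures of the same strain.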 Conditions: S. cerevisiae rad50 strain growth inhibition; at 50.0 µM; active compounds read high. Put shortly: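 Readout: growth inhibition relative to vehicle-treated cultures. Compound exposure was carried out in a genetically defined yeast strain deficient in DNA damage repair.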
The nature of test [2]: NCI Yeast Anticancer Drug Screen. Data for the mec2-1 strain (AID 157). Particulars: S. cerevisiae mec2-1 strain, at 50.0 µM, active compounds read high. Put shortly: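 mec2-1 yeast strain, carrying an alteration in DNA damage repair or cell cycle control, was exposed to compounds; growth inhibition was measured relative to vehicle-treated controls.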
Test [3] in a line: NCI Yeast Anticancer Drug Screen. Data for the sgs1 mgt1 strain (AID 161).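 Note: 0% = growth of cultures given vehicle only.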 Particulars: S. cerevisiae sgs1 mgt1 strain, at 50.0 µM, active compounds read high. Put shortly: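 This yeast growth screen uses a strain with defined DNA-repair lesions; compound-treated growth is compared with vehicle-treated growth.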
Test [4] is described as follows: NCI Yeast Anticancer Drug Screen. Data for the cln2 rad14 strain (AID 165).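 Note: 0% = growth equal to vehicle treated cultures.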 Conditions: S. cerevisiae cln2 rad14 strain, at 50.0 µM, active compounds read high. In short, it runs like this: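 Yeast carrying cln2 and rad14 alterations (cell cycle control and DNA damage repair) were exposed to compounds. Growth inhibition was measured against vehicle-treated controls.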

Test [5] can be described thus: NCI Yeast Anticancer Drug Screen. Data for the bub3 strain (AID 167). Particulars: S. cerevisiae bub3 mutant strain, at 50.0 µM, active compounds read high. Put shortly:
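Readout: yeast growth inhibition, expressed relative to vehicle-only wells. The test organism is a mutant strain from a panel with lesions in DNA repair or checkpoint genes.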

The nature of test [6]: NCI Yeast Anticancer Drug Screen. Data for the mlh1 rad18 strain (AID 175). Conditions: S. cerevisiae mlh1 rad18 strain growth inhibition; at 50.0 µM; active compounds read high. Put shortly:
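Growth inhibition of the yeast strain was measured after compound exposure and expressed relative to vehicle-treated controls. The strain carries defined defects in DNA damage repair.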

Take `Cc1nnc2n(c1=O)CCCN2C`: the growth inhibition is -0.35% in test [1]; 6.2% in test [2]; 11.6% in test [3]; -11.8% in test [4]; 15.8% in test [5]; 13.4% in test [6].

As to `CC(C)C(NC(=O)C(CSSCC(NC(=O)OCc1ccccc1)C(=O)NC(C(=O)O)C(C)C)NC(=O)OCc1ccccc1)C(=O)O` (stereo not drawn) (I: Cbz-Cys-Val-OH / II: Cbz-Cys-Val-OH; disulfide I:1-II:1; configuration not given here), the growth inhibition in test [1] was 1.4%; in test [2], 11.3%; in test [3], -3.75%; in test [4], -3.25%; in test [5] it was -1%; in test [6], 3.3%.

As for `Nc1c(-c2ccccc2[N+](=O)[O-])nc2ccccn12`, the growth inhibition was -16.1% in test [1]; -43.5% in test [2]; -49.3% in test [3]; -2.15% in test [4]; -19.2% in test [5]; -21.1% in test [6].

With `CC(=O)NC1C(OC(C)=O)OC(COC(c2ccccc2)(c2ccccc2)c2ccccc2)C(O)C1OC(C)=O` (stereo unspecified), the growth inhibition in test [1] is 63.9%; in test [2], 47.5%; in test [3] it was 5%; in test [4], 41.2%; in test [5], 47.2%; in test [6] it was 44%.

Regarding `CC(C)(C)CC(C)(C)c1ccc(OCCOc2ccc(S(=O)(=O)O)cc2[N+](=O)[O-])cc1`, the growth inhibition was 68.8% in test [1]; 30.9% in test [2]; 71.7% (active) in test [3]; 1.65% in test [4]; -8.85% in test [5]; 37.2% in test [6].

Turning to `C=C1C(=O)O[C@H]2[C@H]1[C@H](OC(=O)/C(C)=C\C)CC(=C)[C@@H]1[C@H](O)[C@H]3O[C@@]3(C)[C@@]12O`, the growth inhibition is 3.85% in test [1]; -14.8% in test [2]; 21.2% in test [3]; 5.25% in test [4]; -5.95% in test [5]; -18% in test [6].

For `NNC(=O)C(=O)N/N=C1\CCC(=O)CC1C(=O)CCC(=O)Nc1ccc(Cl)cc1` (stereo unspecified), the growth inhibition is 10.3% in test [1]; 1.05% in test [2]; -16.6% in test [3]; -9.35% in test [4]; -0.8% in test [5]; -17.5% in test [6].

In the case of `CCCCC(C(N)=O)C(C)(C)C(=O)O` (stereo unspecified), the growth inhibition in test [1] was -6%; in test [2] it was -0.45%; in test [3], 4.9%; in test [4], -21.2%; in test [5], 9.85%; in test [6] it was -1.75%.

With `CCCCCCCCCCCCCCCCOc1ccc(S(=O)(=O)NC(C)(C)C)cc1[N+](=O)[O-]`, the growth inhibition in test [1] is 8.7%; in test [2], -17.4%; in test [3] it was 7.85%; in test [4], -1.6%; in test [5] it was 20.6%; in test [6] it was 18.9%.

Consider `Cc1ccc(OC/C=C/c2ccc(C#N)cc2)cc1`, for which the growth inhibition in test [1] was 2.55%; in test [2], 0.05%; in test [3], -4.15%; in test [4] it was -17.6%; in test [5] it was 1.8%; in test [6], -3%.

In the case of `CCCCOC(=O)c1ccc(NC(=O)Nc2ccc([N+](=O)[O-])cc2OC)cc1`, the growth inhibition is -24.2% in test [1]; -11.1% in test [2]; -17.6% in test [3]; 50.7% in test [4]; -0.8% in test [5]; 6.05% in test [6].

With `Cc1nc(C(=O)O)c2ccccc2n1`, the growth inhibition in test [1] was -2.8%; in test [2], 2.45%; in test [3], -8.05%; in test [4] it was 3.6%; in test [5], -9.65%; in test [6], 4.6%.

As for `c1nc2c([nH]1)CNCC2`, the growth inhibition was -3.05% in test [1]; -11.2% in test [2]; -9.05% in test [3]; -65.7% in test [4]; -12.2% in test [5]; 5% in test [6].

For `CCOC(=O)C1=C(Nc2ccc(Cl)cc2Cl)OC/C1=N\NS(=O)(=O)c1ccc(C)cc1`, the growth inhibition was -3.95% in test [1]; 9.25% in test [2]; 1.2% in test [3]; -8.6% in test [4]; -2.45% in test [5]; 3.3% in test [6].

With `COc1cc(C2C3=C(COC3=O)Oc3cc4c(cc32)OCO4)cc(OC)c1OC` (stereo unspecified), the growth inhibition in test [1] was -3.15%; in test [2], 24.1%; in test [3], -8.35%; in test [4] it was 14.2%; in test [5] it was -12.2%; in test [6], 3.5%.

As to `O=C1N2Cc3c4ccc5c3CN3C(=O)N6Cc7c(ccc(c7CN1C6(c1ccccc1)C23c1ccccc1)OCCOCCNCCOCCO4)OCCOCCNCCOCCO5` (stereo unspecified), the growth inhibition is -31.1% in test [1]; -26.2% in test [2]; -34.2% in test [3]; 3.4% in test [4]; -16.2% in test [5]; -30.1% in test [6].

Consider `C#CCCC#C`, for which the growth inhibition in test [1] is -4.4%; in test [2], -17.3%; in test [3] it was 8.4%; in test [4], 6%; in test [5] it was -16.1%; in test [6] it was -5.8%.

Take `COc1ccc(/C=N/NC(=O)/C(C#N)=C/c2ccc(OC)cc2)cc1`: the growth inhibition in test [1] is 23.1%; in test [2], 19.1%; in test [3] it was 3.7%; in test [4], -11.5%; in test [5] it was 19.4%; in test [6] it was 16.4%.

With `CCOC(=O)/C=C/CI`, the growth inhibition in test [1] was 12.8%; in test [2], -34.5%; in test [3] it was 10.4%; in test [4], 8.4%; in test [5], 13.5%; in test [6] it was 16.2%.

Turning to `O=[N+]([O-])c1ccc(Sc2c3ccccc3nc3cc(Cl)ccc23)cc1`, the growth inhibition in test [1] is -32.2%; in test [2] it was -18.3%; in test [3], -18.5%; in test [4], 9.3%; in test [5], -20.3%; in test [6], -28.9%.

Regarding `CC(O)c1cccc(NC(=O)Nc2ccc(Cl)c(Cl)c2)c1` (stereo unspecified), the growth inhibition is 12% in test [1]; 83.4% (active) in test [2]; 70% in test [3]; 1.15% in test [4]; 43.8% in test [5]; 54.5% in test [6].
